Laboratory results from PubChem BioAssay (NCI).
The panel holds about 83,000 compounds, 20% with a hit somewhere; the sample as a whole holds those more often.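 Negative percent growth values reflect cell death: -40 means 40% of the cells present at the start died, and -100 means all died.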 Active and inactive are the calls of the source. How the source made its calls: active means growth percent below 10; inactive means the rest.

These molecules were tested on SK-OV-3 ovarian (assay: NCI-60 one-dose screen, 48 h (100 = growth as untreated, 0 = no growth, -100 = all killed)). Details: 10 µM unless noted.
In the case of OC(c1ccc(F)c(C(F)(F)F)c1)c1cnccc1NC1CCCCC1 (stereo unspecified), the growth is reported as 103% (inactive).
In the case of CC(=O)CCC(=O)OCc1cc(=O)c(O)co1, the growth is reported as 128% (inactive).
For O=S(=O)(Nc1ccc(-n2cnc3cc(-c4ccc(O)cc4)ccc32)cc1)c1ccccc1, the growth was 127% (inactive).
With O=C1Nc2cc(-c3ccc(NC(=O)c4ccccc4)cc3)ccc2/C1=C/c1ccc[nH]1 the growth was 110% (inactive).
For CCCOC(=O)N[C@H]1CCc2cc(OC)c(OC)c(OC)c2-c2ccc(SC)c(=O)cc21, the growth was 42.7% (inactive).
For COc1ccc(C(=O)Nc2cccc(C3CCc4c(cc(OC)c(OC)c4OC)O3)c2)cc1 (stereo unspecified), the growth was 51.6% (inactive).
In the case of COc1cc(/C=N/O)nc(-c2ccccn2)c1, the growth is reported as 28.6% (inactive).
For NC(=NCCCOc1ccc(F)cc1)Nc1ccc(I)cc1, the growth was 81.8% (inactive).
With Cn1c(-c2c(N)n(CCCN3CCOCC3)c3nc(C#N)c(C#N)nc23)nc2ccccc21 the growth was 93.6% (inactive).
In the case of CCOC(=O)c1ccc2c(c1)ncn2-c1ccc(NC(=O)Nc2cccc(C)c2)cc1, the growth is reported as 97.5% (inactive).
With COc1ccc2[nH]c(=O)c(CN3CCN(c4nccc(-c5ccc(Cl)cc5)n4)CC3)cc2c1 the growth was 94.9% (inactive).
With O=C(/C(=C\c1ccc([N+](=O)[O-])cc1)S(=O)Cc1ccc(Cl)cc1)c1ccc(Cl)cc1 (stereo unspecified) the growth was 105% (inactive).
In the case of CCN(CC)CC[n+]1cc2cc(OC)c(OC)cc2c2ccc3cc4c(cc3c21)OCO4, the growth is reported as -10.7% (active).
For N#CC(C#N)=Cc1cc2ccccc2nc1Oc1ccc(C(F)(F)F)cc1, the growth was 88.6% (inactive).
COc1cc(/C=C\C(=O)O)ccc1OCc1ccccc1 was tested, and the growth was 102% (inactive).
With c1ccc(-c2cn3c(ccc4ccccc43)n2)cc1 the growth was 77.1% (inactive).
O=C(Nc1ccc(Cl)cc1)c1cc(NCc2cc(O)ccc2O)ccc1O was tested, and the growth was 103% (inactive).
For N/C(=N\C(N)=N\c1nc2ccccc2s1)c1cnccn1, the growth was 12.9% (inactive).
For CCOC(=O)[C@@H](C)C[C@H](Cc1ccccc1)NC(=O)c1csc([C@@H](C[C@H](C(C)C)N(C)C(=O)[C@@H](NC(=O)[C@H]2C[C@H](O[Si](C)(C)C(C)(C)C)CCN2C)C(C)C)OC(C)=O)n1, the growth was -2.86% [9.25 µM] (active).
CC(C)N1C(=O)/C(=C2\SC(=S)N(C(C)C)C2=O)SC1=S was tested, and the growth was 113% (inactive).
In the case of C#CCNC(=O)c1cccc2c1cc(C)n2-c1nc2c(c(NCc3ccccc3)n1)CCCC2, the growth is reported as 2.45% (active).
For COc1cc2nc(-c3ccc(Cl)cc3)cc(OCCCN3CCCCC3)c2cc1OC, the growth was 78.9% (inactive).
In the case of O=C(N/N=C/c1ccc(Oc2ccccc2)cc1)c1cnn2c1NC(c1ccccc1)C2 (stereo unspecified), the growth is reported as 48.5% (inactive).
With O=[N+]([O-])CC(c1ccccc1)c1c[nH]c2ccccc12 (stereo unspecified) the growth was 96.3% (inactive).
COc1ccc(CNCCN2C(=O)c3ccc4c5c(ccc(c35)C2=O)C(=O)N(CCNCc2ccc(OC)c(OC)c2OC)C4=O)c(OC)c1OC was tested, and the growth was 58% (inactive).
Cn1c(N2NC(=O)C(N=Nc3ccc(S(N)(=O)=O)cc3)C2=O)nc(-c2ccco2)c(C#N)c1=O (stereo unspecified) was tested, and the growth was 102% (inactive).
For CCCOC(=O)N[C@H]1CCc2c(Cl)c(OC)c(OC)c(OC)c2-c2ccc(SC)c(=O)cc21, the growth was 38.3% (inactive).
C/C=C(\C)C(=O)NC1=CC[C@@]2(C)C(=CCC3C2CC[C@@]2(C)C3CC[C@@H]2C(C)N(C)C)C1=O (stereo partly specified) was tested, and the growth was 114% (inactive).
COc1ccccc1/C(C)=N/NC(=O)CSc1nc2ccccc2c(=O)n1Cc1ccc(S(N)(=O)=O)cc1 was tested, and the growth was 115% (inactive).
COc1ccc(OC)c(-c2cc(-c3ccc(Cl)cc3)c3c(N)c(C(=O)c4ccc(Cl)cc4)sc3n2)c1 was tested, and the growth was 89.8% (inactive).
With N#C/C(=C\c1ccc(Cl)cc1)n1nnc2cc(F)c(F)cc21 the growth was 88.7% (inactive).
COc1cccc(C(=O)NNc2nc(Cl)nc(N3CCN(C(c4ccccc4)c4ccccc4)CC3)n2)c1 was tested, and the growth was 96% (inactive).
With C=C1C(=O)O[C@H]2[C@H]1CC/C(CNC(=O)/C=C/c1ccccc1)=C\CC[C@@]1(C)O[C@@H]21 the growth was 109% (inactive).
In the case of CCN(CC)CCOc1ccc(NC(=O)C(C(C)C)N2C(=O)/C(=C/c3ccc(Br)cc3)SC2=S)cc1 (stereo unspecified), the growth is reported as 113% (inactive).
For N#Cc1cccc(-c2ccc3c(c2)NC(=O)/C3=C\c2ccc[nH]2)c1, the growth was 24.1% (inactive).
With CCCCCCCCOc1ccc(/C=N/Nc2cc(C)nc3ccc(Br)cc23)cc1 the growth was 104% (inactive).
For O=C(N/N=C/c1cc2ccccc2n2nnnc12)Nc1ccccc1, the growth was 112% (inactive).
COc1cc2c(c(O)c1Br)C(=O)c1c(O)cc(C[C@H](C)O)cc1[C@H]2[C@H]1c2cc(C[C@H](C)O)cc(O)c2C(=O)c2c1cc(OC)c(Br)c2O was tested, and the growth was 8.82% (active).

The molecules below were run on IGROV1 ovarian in the same assay as above. Details: 10 µM unless noted.
In the case of OC(c1ccc(F)c(C(F)(F)F)c1)c1cnccc1NC1CCCCC1 (stereo unspecified), the growth is reported as 70% (inactive).
CC(=O)CCC(=O)OCc1cc(=O)c(O)co1 was tested, and the growth was 98.6% (inactive).
In the case of O=S(=O)(Nc1ccc(-n2cnc3cc(-c4ccc(O)cc4)ccc32)cc1)c1ccccc1, the growth is reported as 91.4% (inactive).
With O=C1Nc2cc(-c3ccc(NC(=O)c4ccccc4)cc3)ccc2/C1=C/c1ccc[nH]1 the growth was 95.3% (inactive).
For CCCOC(=O)N[C@H]1CCc2cc(OC)c(OC)c(OC)c2-c2ccc(SC)c(=O)cc21, the growth was 17.5% (inactive).
In the case of COc1ccc(C(=O)Nc2cccc(C3CCc4c(cc(OC)c(OC)c4OC)O3)c2)cc1 (stereo unspecified), the growth is reported as 52% (inactive).
For COc1cc(/C=N/O)nc(-c2ccccn2)c1, the growth was 19.2% (inactive).
For NC(=NCCCOc1ccc(F)cc1)Nc1ccc(I)cc1, the growth was 66.3% (inactive).
For Cn1c(-c2c(N)n(CCCN3CCOCC3)c3nc(C#N)c(C#N)nc23)nc2ccccc21, the growth was 65.6% (inactive).
In the case of CCOC(=O)c1ccc2c(c1)ncn2-c1ccc(NC(=O)Nc2cccc(C)c2)cc1, the growth is reported as 98.9% (inactive).
For COc1ccc2[nH]c(=O)c(CN3CCN(c4nccc(-c5ccc(Cl)cc5)n4)CC3)cc2c1, the growth was 106% (inactive).
O=C(/C(=C\c1ccc([N+](=O)[O-])cc1)S(=O)Cc1ccc(Cl)cc1)c1ccc(Cl)cc1 (stereo unspecified) was tested, and the growth was 62.7% (inactive).
For CCN(CC)CC[n+]1cc2cc(OC)c(OC)cc2c2ccc3cc4c(cc3c21)OCO4, the growth was -44.1% (active).
In the case of N#CC(C#N)=Cc1cc2ccccc2nc1Oc1ccc(C(F)(F)F)cc1, the growth is reported as 79.3% (inactive).
COc1cc(/C=C\C(=O)O)ccc1OCc1ccccc1 was tested, and the growth was 103% (inactive).
With c1ccc(-c2cn3c(ccc4ccccc43)n2)cc1 the growth was 49.3% (inactive).
For O=C(Nc1ccc(Cl)cc1)c1cc(NCc2cc(O)ccc2O)ccc1O, the growth was 84.2% (inactive).
N/C(=N\C(N)=N\c1nc2ccccc2s1)c1cnccn1 was tested, and the growth was -1.19% (active).
CCOC(=O)[C@@H](C)C[C@H](Cc1ccccc1)NC(=O)c1csc([C@@H](C[C@H](C(C)C)N(C)C(=O)[C@@H](NC(=O)[C@H]2C[C@H](O[Si](C)(C)C(C)(C)C)CCN2C)C(C)C)OC(C)=O)n1 was tested, and the growth was 15.7% [9.25 µM] (inactive).
With CC(C)N1C(=O)/C(=C2\SC(=S)N(C(C)C)C2=O)SC1=S the growth was 94.4% (inactive).
With C#CCNC(=O)c1cccc2c1cc(C)n2-c1nc2c(c(NCc3ccccc3)n1)CCCC2 the growth was -21.7% (active).
For COc1cc2nc(-c3ccc(Cl)cc3)cc(OCCCN3CCCCC3)c2cc1OC, the growth was 33.2% (inactive).
In the case of O=C(N/N=C/c1ccc(Oc2ccccc2)cc1)c1cnn2c1NC(c1ccccc1)C2 (stereo unspecified), the growth is reported as 59.3% (inactive).
O=[N+]([O-])CC(c1ccccc1)c1c[nH]c2ccccc12 (stereo unspecified) was tested, and the growth was 53.7% (inactive).
In the case of COc1ccc(CNCCN2C(=O)c3ccc4c5c(ccc(c35)C2=O)C(=O)N(CCNCc2ccc(OC)c(OC)c2OC)C4=O)c(OC)c1OC, the growth is reported as -29.9% (active).
With Cn1c(N2NC(=O)C(N=Nc3ccc(S(N)(=O)=O)cc3)C2=O)nc(-c2ccco2)c(C#N)c1=O (stereo unspecified) the growth was 30.7% (inactive).
With CCCOC(=O)N[C@H]1CCc2c(Cl)c(OC)c(OC)c(OC)c2-c2ccc(SC)c(=O)cc21 the growth was 11.7% (inactive).
In the case of C/C=C(\C)C(=O)NC1=CC[C@@]2(C)C(=CCC3C2CC[C@@]2(C)C3CC[C@@H]2C(C)N(C)C)C1=O (stereo partly specified), the growth is reported as 40.4% (inactive).
In the case of COc1ccccc1/C(C)=N/NC(=O)CSc1nc2ccccc2c(=O)n1Cc1ccc(S(N)(=O)=O)cc1, the growth is reported as 102% (inactive).
In the case of COc1ccc(OC)c(-c2cc(-c3ccc(Cl)cc3)c3c(N)c(C(=O)c4ccc(Cl)cc4)sc3n2)c1, the growth is reported as 92.1% (inactive).
N#C/C(=C\c1ccc(Cl)cc1)n1nnc2cc(F)c(F)cc21 was tested, and the growth was 6.69% (active).
For COc1cccc(C(=O)NNc2nc(Cl)nc(N3CCN(C(c4ccccc4)c4ccccc4)CC3)n2)c1, the growth was 2.85% (active).
C=C1C(=O)O[C@H]2[C@H]1CC/C(CNC(=O)/C=C/c1ccccc1)=C\CC[C@@]1(C)O[C@@H]21 was tested, and the growth was -16.9% (active).
In the case of CCN(CC)CCOc1ccc(NC(=O)C(C(C)C)N2C(=O)/C(=C/c3ccc(Br)cc3)SC2=S)cc1 (stereo unspecified), the growth is reported as 82.2% (inactive).
N#Cc1cccc(-c2ccc3c(c2)NC(=O)/C3=C\c2ccc[nH]2)c1 was tested, and the growth was 34.2% (inactive).
CCCCCCCCOc1ccc(/C=N/Nc2cc(C)nc3ccc(Br)cc23)cc1 was tested, and the growth was 62.5% (inactive).
O=C(N/N=C/c1cc2ccccc2n2nnnc12)Nc1ccccc1 was tested, and the growth was 112% (inactive).
With COc1cc2c(c(O)c1Br)C(=O)c1c(O)cc(C[C@H](C)O)cc1[C@H]2[C@H]1c2cc(C[C@H](C)O)cc(O)c2C(=O)c2c1cc(OC)c(Br)c2O the growth was 2.65% (active).
